# Experimental data taken from the supplement of paper PMC10981050.
# “And” between values parts separate entries of the source, which are not always exact repeats. Equal values may be shown once. Where a name gives a salt, the structure may show the parent alone.
# Tests used:
# Experiment in all cases: cell viability relative to vehicle control; higher = less cytotoxic
# Conditions in all cases: 10 µM
# [1] = tested on: K562
# Summary of the method: (§1)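 Each screen used CRISPR-edited mutant and wild-type clones from four leukaemia lines. Compounds were acoustically dispensed at a single 10 µM dose, and CellTiter-Glo luminescence was read after 48 h with the supernatant first removed. Viability was analysed in Genedata Screener and given as percent of the on-plate vehicle control.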
# [2] = tested on: MARIMO
# Summary of the method: as §1
# [3] = tested on: MOLM14
# Summary of the method: as §1
# [4] = tested on: OCI-AML2
# Summary of the method: as §1
Compound,cell viability ([1]; SRSF2 genotype: SRSF2 P95H/wt),cell viability ([1]; SRSF2 genotype: SRSF2 wt/wt) [%],cell viability ([2]; SRSF2 genotype: SRSF2 P95H/wt) [%],cell viability ([2]; SRSF2 genotype: SRSF2 wt/wt) [%],cell viability ([3]; SRSF2 genotype: SRSF2 P95H/wt) [%],cell viability ([3]; SRSF2 genotype: SRSF2 wt/wt) [%],cell viability ([4]; SRSF2 genotype: P95H/wt) [%],cell viability ([4]; SRSF2 genotype: wt/wt) [%]
O=C(O)c1cccnc1Nc1cccc(C(F)(F)F)c1 [Niflumic acid],97.2% and 100%,94.6,94.1,97.8,93.8,98.5,101,104
CC(=O)Nc1nc(-c2cccc(NS(=O)(=O)c3cccc4c(N(C)C)cccc34)c2)cs1,61.8% and 63.7%,62,58.7,43.8,62.4,66.6,33.3,40.5
CC(C)=CCCC(C)(O)C1CCC2(C)C1C(O)CC1C3(C)CCC(OC4OC(CO)C(O)C(O)C4OC4OC(CO)C(O)C(O)C4O)C(C)(C)C3CCC12C [(20R)Ginsenoside Rg3],105% and 103%,99.1,107,122,108,109,105,128
COC(=O)C1=CO[C@@H](O[C@@H]2O[C@H](CO)[C@@H](O)[C@H](O)[C@H]2O)[C@@H]2[C@@]3(C)O[C@H]3[C@@H](O)[C@]12O [Sesamoside],101% and 102%,104,102,98.4,109,105,104,107
CC(C)c1onc(-c2c(Cl)cccc2Cl)c1COc1ccc(/C=C/c2cccc(C(=O)O)c2)c(Cl)c1,95.1% and 94.7%,99.7,94.5,98.6,95.5,97.3,69.3,82
Cc1ccc(Sc2cncc3sc(C(N)=O)cc23)cc1,91.6% and 90.7%,90.6,95.7,102,89.3,100,68.8,69.4
COc1cc(O)c(CC=C(C)C)c2c1C(=O)CC(c1ccc(O)cc1)O2 (stereo not given) [Isoxanthohumol],83.1% and 81.6%,78.3,94.3,82.2,94.7,97.7,93.7,93
O=[N+]([O-])c1ccc(Sc2cccc[n+]2[O-])c2nonc12,0.23% and 0.26%,0.23,0.65,0.24,0.22,0.25,0.28,0.27
CCOC(=O)C1=C(N)Oc2ccc(Br)cc2C1C(C#N)C(=O)OCC (stereo not given),84.9% and 89.9%,86.5,65.6,56,48.6,74.9,67.4,66
NC(=O)c1[nH]cnc1N [4-Amino-5-imidazolecarboxamide],101% and 104%,105,101,107,99.1,108,97.3,108
N#Cc1ccc(COC[C@H]2O[C@@H](n3c(NCc4ccc(Cl)c(Cl)c4)nc4c(N)ncnc43)[C@H](O)[C@@H]2O)cc1,52% and 62.8%,45.7,32.5,35.6,26,14.3,35.1,34.8
COC(=O)C1=C(C)NC(C)=C(C(=O)OC2CCCN(Cc3ccccc3)C2)C1c1cccc([N+](=O)[O-])c1 (stereo not given) [Benidipine hydrochloride],77.9% and 79.1%,71.8,76.6,84.7,86.3,79.2,81.5,85.9
CCCCCCCCCCCCCCCc1cccc(O)c1C(=O)O [Anacardic Acid],88.9% and 86.6%,84.8,81.7,86.7,86.3,82.9,87.5,83.5
CO[C@H]1C[C@@H]2CC[C@@H](C)[C@@](O)(O2)C(=O)C(=O)N2CCCC[C@H]2C(=O)O[C@H]([C@H](C)C[C@@H]2CC[C@@H](OCCO)[C@H](OC)C2)CC(=O)[C@H](C)/C=C(\C)[C@@H](O)[C@@H](OC)C(=O)[C@H](C)C[C@H](C)/C=C/C=C/C=C/1C [Everolimus (RAD001)],59.9% and 63.6%,70.4,73.8,71.6,57.4,51.4,60,61.6
CCC1=C(C)CN(C(=O)NCCc2ccc(S(=O)(=O)NC(=O)N[C@H]3CC[C@H](C)CC3)cc2)C1=O [Glimepiride],101% and 82.6%,93.7,91.7,116,94.6,92.4,97.3,105
COc1cc(C)c(/C=C/C(C)=C/C=C/C(C)=C/C(=O)O)c(C)c1C [Acitretin],87% and 91.6%,90,79.1,88.1,87.4,89.2,32.6,52
C[C@@H]1CC(=O)NN=C1c1ccc(NN=C(C#N)C#N)cc1 [Levosimendan],92.4% and 105%,99.4,68.9,86,94.7,81.7,69.8,67.1
O=C(O)c1ccc(NC(=O)[C@H](Cc2ccc(O)cc2)NC(=O)c2ccccc2)cc1 [bentiromide],103% and 106%,106,112,111,95.6,104,110,96.2
NS(=O)(=O)c1cc2c(cc1Cl)N=CNS2(=O)=O [Chlorothiazide],100% and 94%,94.5,98,105,102,97.8,93.7,109
CNCC[C@H](Oc1cccc2ccccc12)c1cccs1 [Duloxetine HCl (Cymbalta)],45.7% and 60.1%,54.7,55,61.4,55.9,70.9,46.2,53.5
